Results reported in the supplement of paper PMC12350171.
Structures can show the parent of a compound that is named as a salt. Values without a mark were called inactive.

Assays:
Settings in all cases: 20 µM
[1] = tested on: Salmonella enterica typhimurium; test: growth AUC normalised to DMSO control (fraction of control); higher = less growth inhibition, active = hit call of the paper
Summary of the method: (§1)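 Hemin and NAD were added to the medium for Haemophilus parainfluenzae. All pathogens, after two anaerobic passages, were inoculated at a starting OD578 of 0.01 into pre-reduced mGAM plates with 20 μM compound and 1% DMSO under breathable seals, and OD578 was read hourly for 24 h in three biological replicates. AUC of each growth curve was obtained with the trapezoidal rule up to the exponential-to-stationary transition and normalised to DMSO controls from the same plate.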

Shigella flexneri = test: as above
Summary of the method: as §1

Vibrio cholerae = test: as above
Summary of the method: as §1

[2] = tested on: Yersinia pseudotuberculosis; test: as above
Summary of the method: as §1

P. vulgatus RND KO = test: growth AUC normalised to DMSO control (median) (fraction of control); higher = less growth inhibition, active = hit call of the paper
Summary of the method: (§2)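 In 96-well plates of mGAM seeded at OD578 0.01, strains that had been passaged twice overnight without oxygen were exposed to approved-drug library compounds at 20 μM with 1% DMSO. Hourly OD578 readings were taken for 24 h in an anaerobic incubator. The trapezoidal-rule area under the curve, with curves truncated at entry into stationary phase, was expressed relative to same-plate vehicle wells as the median of three biological replicates.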

P. vulgatus WT = test: as above
Summary of the method: as §2

[3] = tested on: S. enterica typhimurium WT; test: as above
Summary of the method: as §2

[4] = tested on: S. enterica typhimurium tolC KO; test: as above
Summary of the method: as §2
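Throughout, for growth AUC normalised to DMSO control (median): active when median AUC fell below 0.1.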

| SMILES | growth AUC normalised to DMSO control [1] | growth AUC normalised to DMSO control (Shigella flexneri) | growth AUC normalised to DMSO control (Vibrio cholerae) | growth AUC normalised to DMSO control [2] | growth AUC normalised to DMSO control (P. vulgatus RND KO) | growth AUC normalised to DMSO control (P. vulgatus WT) | growth AUC normalised to DMSO control [3] | growth AUC normalised to DMSO control [4] |
| --- | --- | --- | --- | --- | --- | --- | --- | --- |
| CCc1c2c(nc3ccc(OC(=O)N4CCC(N5CCCCC5)CC4)cc13)-c1cc3c(c(=O)n1C2)COC(=O)[C@]3(O)CC [Irinotecan hydrochloride trihydrate] | 0.999 | 1.01 | 1.01 | 0.998 | 1 | 1.1 | 1 | 0.986 |
| CCCCC1C(=O)N(c2ccccc2)N(c2ccc(O)cc2)C1=O (stereo not drawn) [Oxyphenbutazone] | 0.996 | 1.04 | 1.03 | 1 | 1.03 | 1.06 | 1.01 | 1.01 |
| CC(=O)O[C@H]1C(=O)[C@@]2(C)[C@H]([C@H](OC(=O)c3ccccc3)[C@]3(O)C[C@H](OC(=O)[C@H](O)[C@@H](NC(=O)c4ccccc4)c4ccccc4)C(C)=C1C3(C)C)[C@]1(OC(C)=O)CO[C@@H]1C[C@@H]2O [Paclitaxel] | 1.02 | 1.01 | 1.02 | 0.998 | 0.881 | 0.8 | 1.01 | 1.02 |
| CC[C@H](C)C(=O)O[C@H]1C[C@@H](C)C=C2C=C[C@H](C)[C@H](CC[C@@H]3C[C@@H](O)CC(=O)O3)[C@H]21 [Lovastatin] | 0.999 | 0.997 | 0.995 | 0.999 | 0.958 | 0.928 | 0.99 | 0.967 |
| CCOc1ccc(Cc2nccc3cc(OCC)c(OCC)cc23)cc1OCC [Ethaverine hydrochloride] | 1.01 | 1.04 | 1 | 1.01 | 1 | 0.998 | 1 | 0.969 |
| NS(=O)(=O)c1cc2c(cc1C(F)(F)F)NCNS2(=O)=O [Hydroflumethiazide] | 1.01 | 1.01 | 0.998 | 0.998 | 1.02 | 0.986 | 1.01 | 1.01 |
| CO[C@@]1(NC(=O)C(C(=O)O)c2ccc(O)cc2)C(=O)N2C(C(=O)O)=C(CSc3nnnn3C)CO[C@@H]21 (stereo partly drawn) [Moxalactam disodium salt] | 0.00566 (active) | 0.0488 (active) | 0.639 (active) | 0.149 (active) | 0.0332 (active) | 0.0488 (active) | – | – |
| CCN(Cc1ccncc1)C(=O)C(CO)c1ccccc1 (stereo not drawn) [Tropicamide] | 1.01 | 0.987 | 0.995 | 1 | 0.996 | 0.995 | 1.01 | 1 |
| C[C@]12CCC(=O)C=C1C=C[C@@H]1[C@@H]2CC[C@@]2(C)[C@H]1CC[C@@]21CCC(=O)O1 [Canrenone] | 1.01 | 1.06 | 1.03 | 1.01 | 1.07 | 1.1 | 1.01 | 0.939 |
| CN1CCN(c2c(F)cc3c(=O)c(C(=O)O)cn4c3c2SCC4)CC1 [Rufloxacin] | 0.006 (active) | 0.0254 (active) | 0.0252 (active) | 0.0274 (active) | 0.63 | 0.47 | 0.0284 (active) | 0.00853 (active) |
| CN(C)CCCN1c2ccccc2CCc2ccccc21 [Imipramine hydrochloride] | 0.998 | 0.994 | 0.935 | 1.01 | 1 | 0.998 | 1.02 | 0.984 |
| C=CCN1CCCC1CNC(=O)c1cc2nn[nH]c2cc1OC (stereo not drawn) [Alizapride hydrochloride] | 1 | 1 | 1.01 | 0.996 | 0.998 | 1 | 1.02 | 1 |
| COc1ccc(Cl)cc1C(=O)NCCc1ccc(S(=O)(=O)NC(=O)NC2CCCCC2)cc1 [Glibenclamide] | 0.984 | 1.02 | 1.03 | 1.01 | 0.953 | 0.956 | 1.01 | 1 |
| COc1nc(C)nc(Cl)c1NC1=NCCN1 [Moxonidine] | 1.01 | 1.03 | 1.04 | 1.02 | 0.994 | 0.995 | 1 | 0.999 |
| C#CCN(C)Cc1ccccc1 [Pargyline hydrochloride] | 0.964 | 1.03 | 0.942 | 0.994 | 1.01 | 1 | 1 | 1.01 |
| CC(C)(C)NC[C@H](O)COc1cccc2c1CCCC2=O [(-) Levobunolol hydrochloride] | 0.994 | 0.936 | 0.973 | 0.989 | 0.982 | 0.981 | 0.995 | 0.997 |
| CC(=O)CC(c1ccc([N+](=O)[O-])cc1)c1c(O)c2ccccc2oc1=O (stereo not drawn) [Acenocoumarol] | 0.985 | 1.01 | 0.938 | 0.991 | 1.07 | 1.06 | 0.999 | 0.999 |
| CC(=O)OCC1=C(C(=O)O)N2C(=O)[C@@H](NC(=O)Cc3cccs3)[C@H]2SC1 [Cephalothin sodium salt] | 0.00459 (active) | 0.025 (active) | 0.0489 (active) | 0.0158 (active) | 0.00752 (active) | 0.0068 (active) | 0.00336 (active) | 0.00338 (active) |
| O=C1CN(/N=C/c2ccc(-c3ccc([N+](=O)[O-])cc3)o2)C(=O)N1 [Dantrolene sodium salt] | 1.04 | 0.97 | 0.948 | 0.986 | 1.04 | 1.03 | 1.02 | 0.825 |
| N[C@@H]1CONC1=O [D-cycloserine] | 1.03 | 1.01 | 1.02 | 1.01 | 0.972 | 0.962 | 0.994 | 1 |
| CCc1oc2ccccc2c1C(=O)c1cc(Br)c(O)c(Br)c1 [Benzbromarone] | 1.01 | 0.989 | 0.989 | 0.996 | 0.57 | 0.699 | 1 | 0.925 |
| c1ccc2c(c1)CCCC2C1=NCCN1 (stereo not drawn) [Tetrahydrozoline hydrochloride] | 0.981 | 0.981 | 0.991 | 0.996 | 0.997 | 1 | 0.996 | 1 |
| CCN(CC)CCCC(C)Nc1ccnc2cc(Cl)ccc12 (stereo not drawn) [Chloroquine diphosphate] | 0.997 | 0.982 | 1.01 | 1.01 | 1.02 | 1.02 | 1 | 1 |
| Nc1ccn([C@@H]2O[C@H](CO)[C@@H](O)C2(F)F)c(=O)n1 [Gemcitabine] | 1.01 | 1.04 | 1.01 | 1.03 | 1.01 | 1.02 | 0.983 | – |
| Nc1cc(-c2ccncc2)c[nH]c1=O [Amrinone] | 1.01 | 1.06 | 1.07 | 1 | 1.05 | 1.06 | 1 | 1.02 |
| CC(C)(C)NC[C@@H](O)COc1cccc2c1CCCC2=O [(+) Levobunolol hydrochloride] | 0.982 | 0.943 | 0.978 | 0.987 | 0.999 | 0.975 | 0.993 | 0.993 |
| c1ccc(C2CN3CCSC3=N2)cc1 (stereo not drawn) [Tetramisole hydrochloride] | 1.01 | 1.03 | 1.01 | 1.01 | – | – | – | – |
| CC/C(=C(/CC)c1ccc(O)cc1)c1ccc(O)cc1 [Diethylstilbestrol] | 1 | 0.983 | 0.93 | 0.973 | 0.744 | 0.827 | 1 | 0.827 |
| CCn1cc(C(=O)O)c(=O)c2cnc(N3CCCC3)nc21 [Piromidic acid] | 0.996 | 1.04 | 0.0557 (active) | 0.983 | 1.06 | 1.03 | 1.02 | 0.0548 (active) |
| CC(=O)N(CC(O)CO)c1c(I)c(C(=O)NCC(O)CO)c(I)c(C(=O)NCC(O)CO)c1I (stereo not drawn) [Iohexol] | 0.997 | 0.968 | 0.995 | 1 | 1.01 | 0.978 | 0.999 | 1.01 |
